# Laboratory results taken from the supplement of paper PMC3334620.
# In all, about 33,000 sequences were measured (“E-score (-0.5 to 0.5)”: median about -0.0014, highest 2% from about 0.25 on). The sample as a whole holds a higher share of the highest values than the screen did.
# Biological target: T1, Cad1 (UniProt P24813)
# T1 sequence: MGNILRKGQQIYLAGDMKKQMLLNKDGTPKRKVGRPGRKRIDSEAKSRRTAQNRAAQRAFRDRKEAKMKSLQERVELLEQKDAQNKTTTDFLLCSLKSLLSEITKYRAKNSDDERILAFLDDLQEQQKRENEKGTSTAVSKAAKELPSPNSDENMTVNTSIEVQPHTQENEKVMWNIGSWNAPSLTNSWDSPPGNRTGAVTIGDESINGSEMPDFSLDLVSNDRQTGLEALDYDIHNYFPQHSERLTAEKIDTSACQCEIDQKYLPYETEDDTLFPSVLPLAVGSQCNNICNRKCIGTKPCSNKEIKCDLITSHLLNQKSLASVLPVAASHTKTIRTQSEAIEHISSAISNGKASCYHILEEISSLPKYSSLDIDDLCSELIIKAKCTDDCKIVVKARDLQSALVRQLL
# Assay: PBM E-score (8-mer binding enrichment) (E-score (-0.5 to 0.5)); higher = stronger / more preferred TF binding
# Details: protein concentration: 100 nM; construct: GST-full length
# Procedure: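 Universal 'all 10-mer' protein binding microarrays (Agilent AMADID 015681) probed with GST-tagged S. cerevisiae TFs (full-length or DBD) made by in vitro transcription/translation (PURExpress), about 100-200 nM. Bound TF was detected with fluorescent anti-GST. Each ungapped 8-mer (which stands for itself and its reverse complement) is scored by the PBM enrichment score (E-score), a modified Wilcoxon-Mann-Whitney statistic from -0.5 to +0.5, computed with the Universal PBM Analysis Suite. Scale: above 0.35 generally sequence-specific binding.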
row,Sequence,PBM E-score
1,CTTACATC,-0.00465
2,ATTGGTAA,0.257
3,AAGTCGAC,0.256
4,GTCGGATA,0.0779
5,ATATATAC,0.317
6,CGTTGGTA,0.141
7,AGGATCCC,-0.144
8,CTTAAGCC,0.00617
9,AACGCGCG,0.282
10,CGCGTACA,-0.008
11,AATTTTAA,0.249
12,ATCCGTTC,0.229
13,CCAATTGC,-0.114
14,CGGGTGAC,-0.0446
15,GACCGTAA,-0.061
16,ATACATAT,0.286
17,AAATTTGT,0.277
18,ATAATTGG,-0.0135
19,CATGACAA,0.165
20,ATACCATA,0.27
21,ATGACTAC,-0.181
22,TCACGTGA,0.125
23,AGTGCGTC,-0.0502
24,GCGCACCA,0.134
25,AAATCCAA,0.115

row,Sequence,PBM E-score
1,AATCCCAG,0.0625
2,CTATATAG,0.0376
3,AAAATTCT,-0.00425
4,CTGCGCTA,0.0362
5,AAGGGACG,-0.195
6,ACGAAAGC,0.00748
7,CGATTACA,0.197
8,ACGGATCA,0.215
9,ACAATAGT,0.109
10,ATATTTAG,0.255
11,AGCCATAT,-0.0728
12,AATGTAAT,0.324
13,ACTACTGC,-0.0336
14,CCCGCGCA,0.106
15,CCCCGCCC,0.114
16,CCCAGCGG,-0.264
17,ATTAATGA,0.306
18,CCGAGTGC,0.089
19,AATACACA,0.144
20,AGTCAGGC,0.294
21,GTTTGTAA,0.137
22,GGCTTTAA,-0.12
23,AATAAACT,0.12
24,CCCGTTCG,0.016
25,ACAGCGCC,-0.0091

row,Sequence,PBM E-score
1,TATTAAGA,0.0149
2,AACGAAAT,0.303
3,TAGCGCGA,0.211
4,CAAGATTG,-0.0156
5,ACCGCGCG,0.225
6,ATCCGGGG,-0.0124
7,ATGTTTTC,0.268
8,AGTATATC,0.0175
9,AGATCCCG,0.281
10,CTATAATA,-0.101
11,CCAGGAAG,-0.131
12,AATATTGC,0.294
13,GCGGCTTA,0.227
14,TACTGCGA,0.0327
15,ATGATTAG,0.094
16,ATCGAACG,-0.0756
17,TGCGCTAA,0.156
18,AATTAGGG,-0.172
19,AGCGCAAA,0.189
20,AAATGATT,0.261
21,ATCTAGGC,-0.102
22,CAGCGGTC,-0.229
23,TAATACTA,0.303
24,GCATCTAA,0.194
25,ATCGTAGC,0.0921

row,Sequence,PBM E-score
1,ATTACATA,0.296
2,GACGAAAA,0.297
3,TAATATGA,0.133
4,CGTCAGGC,-0.125
5,ATTGCTTA,0.176
6,AGTAGCCA,-0.282
7,AGGTACCC,-0.138
8,AATAATAG,0.077
9,ATAACTCC,0.0565
10,CCCTTTAA,-0.135
11,GGAACTAC,-0.0515
12,GAACTATA,0.09
13,ATGGCCAC,-0.21
14,GATGCAGA,0.146
15,ATAAGCCA,0.063
16,ACATGACA,0.159
17,AATTATTA,0.249
18,CCATATTA,0.148
19,GAATTAAA,-0.0332
20,GATTGCAA,0.117
21,CACACTCA,0.194
22,GAACAAAC,0.0779
23,CGCACTAA,0.155
24,CTTACGTC,-0.0353
25,ATGCATTA,0.265

row,Sequence,PBM E-score
1,ACTGTCGA,0.0753
2,GGTTTCAC,0.00803
3,ATTCATGA,0.0482
4,ATTTAGTA,0.293
5,ACTTATAA,0.279
6,TCTAATAA,0.0758
7,CAGGGAAA,-0.054
8,GGTAACAA,0.261
9,AGTCCTTG,-0.0247
10,AATTAGTG,0.316
11,CCGGAAAA,0.215
12,CGCATATA,-0.0685
13,AACGCCGG,-0.0998
14,TATCGCGA,0.259
15,GTGACAAA,0.229
16,CCGATGAG,0.0417
17,AAACAATT,0.114
18,GAATGGTC,-0.0781
19,ACAACGAA,0.145
20,AGTGATTA,0.287
21,AACTAGCC,-0.0573
22,CATAGGGC,-0.163
23,AGTGGCGG,-0.014
24,CGCACTAC,0.0013
25,CGAAATCC,0.0502

row,Sequence,PBM E-score
1,ATGACTAG,-0.129
2,CATCCTGC,0.0554
3,AGTCAGGA,0.141
4,ACTACCGG,-0.231
5,TTATCAAA,0.3
6,ATAAACAC,0.15
7,CGTAACTA,-0.001
8,ATTAATTC,0.304
9,AAGGCTGA,-0.00348
10,CCCACGGA,-0.117
11,CGATAATC,-0.016
12,ATTATCGA,0.107
13,AAATCCTC,-0.0802
14,ATACTCTG,0.0457
15,ACTAACAT,0.255
16,CTACCTGA,-0.0406
17,ATATTAAC,0.224
18,GCTTACAC,0.23
19,AAGTCTGG,0.105
20,AAGATAGA,0.0137
21,AGCCTACC,-0.282
22,CTAATCAG,0.227
23,ACACCCTG,-0.133
24,CACAGTAA,0.291
25,GTTTAATA,0.189

row,Sequence,PBM E-score
1,ACGGCGTA,0.0105
2,CCATAAGA,-0.0777
3,TATTTTAA,0.107
4,GATACTGA,0.14
5,GACCACGA,0.0423
6,CCCTACAA,-0.14
7,ATGGGACC,-0.00547
8,AATAAAGA,0.195
9,GTATTAGA,0.26
10,AGAAAGCC,-0.051
11,TCTGAGCA,0.0835
12,AATATATG,0.236
13,GCGGGCCC,-0.157
14,GACTGCGC,-0.0924
15,CTGACCAA,0.276
16,CATTTCGC,-0.15
17,ACTAGATA,0.0286
18,AGAAATTC,0.13
19,TAGTAACA,0.255
20,AAGTTGCT,0.0232
21,ATATTAAA,0.385
22,CAACCGTG,0.00095
